Source: PubChem BioAssay (Tox21)
Records with an inconclusive call do not appear. Active and inactive are the calls of the source. Unless noted, calls follow the shape of the dose curve; as a rule, active = well fitted curve in the direction sought with a large enough effect in the repeat runs; inconclusive = weak or mixed curves; inactive = flat fitted curve, though single readings scatter.

Legend:
[1] = qHTS assay to test for compound auto fluorescence at 535 nm (green) in HEK293 cells (AID 720680)
[2] = qHTS assay to test for compound auto fluorescence at 460 nm (blue) in HEK293 cell free culture (AID 720681)
Outline: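 Test compounds were pinned into cell-free culture medium (DMEM with 10% FBS) and fluorescence was read directly at Ex/Em 405/460 nm. Signals were expressed as fluorescence equivalents of triamterene, with DMSO vehicle as control.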

[3] = qHTS assay to test for compound auto fluorescence at 535 nm (green) in HEK293 cell free culture (AID 720682)
Outline: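 Cell-free medium (DMEM, 10% FBS) receives compound or DMSO by pintool. Plate read directly at Ex 485/Em 535 nm. Signal converted to fluorescein equivalency.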

[4] = qHTS assay to test for compound auto fluorescence at 590 nm (red) in HEK293 cell free culture (AID 720683)
Outline: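 Tox21 10K library compounds were pinned into cell-free DMEM with 10% FBS and fluorescence was read at excitation 540 nm. Activity is expressed as Rose Bengal sodium equivalency.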

[5] = qHTS assay to test for compound auto fluorescence at 590 nm (red) in HepG2 cell free culture (AID 720684)
Outline: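 Readout: intrinsic compound fluorescence at 590 nm emission after 540 nm excitation, scaled to Rose Bengal sodium. Matrix was cell-free MEM with 10% FBS; DMSO vehicle wells served as control.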

[6] = qHTS assay to test for compound auto fluorescence at 460 nm (blue) in HepG2 cell free culture (AID 720685)
Outline: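 Cell-free plates of MEM plus 10% FBS received 23 nL compound or DMSO vehicle; blue-channel (405/460 nm) intensity scored against triamterene as reference fluorophore.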

[7] = qHTS assay to test for compound auto fluorescence at 535 nm (green) in HepG2 cell free culture (AID 720686)
[8] = molecular target: Glucocorticoid receptor (Homo sapiens) (UniProt P04150); test: qHTS assay to identify small molecule agonists of the glucocorticoid receptor (GR) signaling pathway (AID 720691; active = well fitted activation curve with a large enough effect in the signal ratio in the repeat runs, not every such curve was filed as active; the % refers to the signal ratio)
Outline: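 Agonist-mode qHTS in HeLa cells stably expressing a glucocorticoid-response-element beta-lactamase reporter. Fluorescence intensity read with FRET substrate (2 h, room temperature) after 18 h compound treatment at 37 C.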

[9] = molecular target: Glucocorticoid receptor (Homo sapiens) (UniProt P04150); test: qHTS assay to identify small molecule antagonists of the glucocorticoid receptor (GR) signaling pathway (AID 720692; active = well fitted inhibition curve with a large enough effect in the signal ratio in the repeat runs, not every such curve was filed as active; the % refers to the signal ratio)
Outline: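 Inhibition of dexamethasone-driven (5 nM final) beta-lactamase expression was measured in GRE-reporter HeLa cells over 18 h at 37C. Fluorescence was read after 2 h with the B/G FRET substrate at room temperature.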

[10] = qHTS assay to test for compound auto fluorescence at 460 nm (blue) in HepG2 cells (AID 720687)
Outline: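 Cells (2,000/well in MEM with 10% FBS) attached overnight at 37 C, then were exposed to compound or DMSO for 1 hr at 37 C, 5% CO2. Fluorescence read at Ex/Em 405/460 nm, expressed as triamterene-equivalent signal.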

Measured: Potency

Sequence of Glucocorticoid receptor (Homo sapiens) (P04150 whole entry, looked up): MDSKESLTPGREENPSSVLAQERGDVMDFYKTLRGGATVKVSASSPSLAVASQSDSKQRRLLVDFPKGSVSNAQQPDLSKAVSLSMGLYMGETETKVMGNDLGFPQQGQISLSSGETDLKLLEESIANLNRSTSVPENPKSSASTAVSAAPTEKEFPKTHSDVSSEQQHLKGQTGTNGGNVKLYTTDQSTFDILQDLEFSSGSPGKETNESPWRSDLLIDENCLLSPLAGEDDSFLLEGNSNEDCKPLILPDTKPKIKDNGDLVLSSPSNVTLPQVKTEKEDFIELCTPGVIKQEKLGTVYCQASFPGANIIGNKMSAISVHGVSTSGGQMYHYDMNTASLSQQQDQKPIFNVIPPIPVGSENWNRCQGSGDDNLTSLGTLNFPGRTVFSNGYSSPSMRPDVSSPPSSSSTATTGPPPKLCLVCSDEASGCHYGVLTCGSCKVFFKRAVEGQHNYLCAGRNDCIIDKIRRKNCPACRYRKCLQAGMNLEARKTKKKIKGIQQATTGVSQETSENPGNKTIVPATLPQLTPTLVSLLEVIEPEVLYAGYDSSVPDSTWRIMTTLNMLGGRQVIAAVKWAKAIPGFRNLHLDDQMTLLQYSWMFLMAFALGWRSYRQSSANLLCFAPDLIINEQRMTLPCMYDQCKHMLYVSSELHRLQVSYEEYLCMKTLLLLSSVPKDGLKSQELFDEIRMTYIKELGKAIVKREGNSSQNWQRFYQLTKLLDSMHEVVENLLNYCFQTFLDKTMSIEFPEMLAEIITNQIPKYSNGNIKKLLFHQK

CC(=O)OCC(COC(C)=O)OC(C)=O
not listed: [10]
inactive: all other assays above

c1ccc2[nH]ccc2c1
inactive: all assays above

O=c1cc[nH]c(=S)[nH]1
inactive: all assays above

Nc1ccc(S(=O)(=O)Nc2nccs2)cc1
inactive: all assays above

NC(=O)c1cnccn1
not listed: [10]
inactive: all other assays above

NS(=O)(=O)c1cc(C(=O)O)c(NCc2ccco2)cc1Cl
not listed: [8] | [9] | [10]
inactive: all other assays above

Cc1ccc(S(=O)(=O)NC(=O)NN2CCCCCC2)cc1
not listed: [10]
inactive: all other assays above

O=S(=O)(O)NC1CCCCC1
not listed: [8] | [9]
inactive: all other assays above

O=C(O)CCCCCCCC(=O)O
inactive: [1] | [2] | [3] | [4] | [5] | [7]

CCCNC(=O)NS(=O)(=O)c1ccc(Cl)cc1
not listed: [10]
inactive: all other assays above

OC(Cn1cncn1)(Cn1cncn1)c1ccc(F)cc1F
not listed: [10]
inactive: all other assays above

O=C(O)c1cccnc1
inactive: [1] | [2] | [3] | [4] | [5] | [7]

OCCc1ccccc1
not listed: [8] | [9]
inactive: all other assays above

O=C1CN(/N=C/c2ccc([N+](=O)[O-])o2)C(=O)N1
not listed: [10]
inactive: all other assays above

Cn1cc[nH]c1=S
inactive: [1] | [2] | [3] | [4] | [5] | [7]

CCOc1ccc(NC(=O)CC(C)O)cc1 (stereo not drawn)
not listed: [8] | [9]
inactive: all other assays above

CCCC(O)C(CC)CO (stereo not drawn)
not listed: [8] | [9] | [10]
inactive: all other assays above

O=C(c1ccccc1)c1ccccc1
not listed: [10]
inactive: all other assays above

CC(O)CO (stereo not drawn)
inactive: all assays above

CCCC(CCC)C(=O)O
inactive: all assays above

Nc1ccn([C@H]2CC[C@@H](CO)O2)c(=O)n1
not listed: [8] | [9] | [10]
inactive: all other assays above

O=C(O)c1[nH]n(-c2ccc(S(=O)(=O)O)cc2)c(=O)c1N=Nc1ccc(S(=O)(=O)O)cc1
not listed: [8] | [9] | [10]
inactive: all other assays above

O=c1ccc2ccccc2o1
inactive: [1] | [2] | [3] | [4] | [5] | [7]

Cc1ccc(C)c(OCCCC(C)(C)C(=O)O)c1
not listed: [8] | [9]
inactive: all other assays above

CC(=O)NS(=O)(=O)c1ccc(N)cc1
not listed: [10]
inactive: all other assays above

CCCCCCCCCCCCCCCC(=O)O
inactive: all assays above

Cc1ccc(O)cc1
not listed: [10]
inactive: all other assays above

O=S(=O)(O)c1ccc2cc(O)ccc2c1
not listed: [10]
inactive: all other assays above

Cc1cc(=O)n(-c2ccccc2)n1C
not listed: [8] | [9] | [10]
inactive: all other assays above

NC(=O)NC1NC(=O)NC1=O (stereo not drawn)
inactive: all assays above

Nc1ccc(C(=O)O)cc1
not listed: [10]
inactive: all other assays above

NC(=O)c1ccccc1O
not listed: [10]
inactive: all other assays above

Cc1cn([C@H]2C[C@H](N=[N+]=[N-])[C@@H](CO)O2)c(=O)[nH]c1=O
not listed: [10]
inactive: all other assays above

O=C(O)C(=O)O
inactive: all assays above
